High-throughput results: PubChem, National Center for Advancing Translational Sciences (NCATS)
Pol kappa inh – blocks human DNA polymerase kappa activity | Q9UBT6 | purified Pol kappa, fluorescent DNA synthesis assay, 10 min | Potency, µM (top dose mostly 107 µM), for the others: at the highest dose activity, negative = inhibition, actives largely listed as inhibitors | hit rate 0.53% among 400,000 | AID 588579; note: % is set by controls: 0 for no effect and ±100 for the full control effect
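Kinetic fluorescence screen: compound preincubated 15 min RT with 10 nM enzyme; 50 nM substrate (final) initiates; reads at 0/10 min.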
WRN inhibitor – inhibitors of human WRN helicase | Q14191 | WRN helicase unwinding, fluorescent forked duplex, kinetic | Potency, µM (doses to about 114 µM), inactives show top-dose activity change, negative = inhibition, hits mostly inhibitors | hit rate 0.46% among 360,000; note: % is set by controls: 0 for no effect and ±100 for the full control effect; nearly all actives have a fitted effect of over 55% in size
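WRN at 20 nM final was preincubated with compound for 15 min at room temperature; reaction started with 100 nM forked duplex oligonucleotide carrying fluorophore and quencher plus 2 mM ATP (final). Unwinding followed kinetically by red fluorescence (ex 525/em 598 nm).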
Pol iota inh – DNA polymerase iota (human) inhibition. Potency, µM (series often up to 115 µM), for inactives: at the highest dose activity, negative = inhibition, usual class: inhibitors. Q9UNA4. Pol iota fluorescent replication assay, 10 min. hit rate 1% among 390,000
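Fluorescent replication assay read twice, at 0 min and 10 min after adding 50 nM (final) substrate. Enzyme (10 nM) and compounds were first incubated 15 min at room temperature; enzyme-free buffer wells were negative controls.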
Pol beta inh – inhibitors of human DNA polymerase beta; P06746; Pol beta primer extension/strand displacement, fluorescence kinetic; Potency, µM (top dose mostly 114 µM), without a hit: top-dose activity change, negative = inhibition, usual class: inhibitors; hit rate 1.3% among 340,000; AID 485314; note: % is set by controls: 0 for no effect and ±100 for the full control effect
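Enzyme-only controls used 10 nM Pol beta; buffer lacking enzyme served as negative control. Compound preincubated 15 min, then 50 nM substrate added; 0 and 10 min reads at room temperature.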
Pol eta inh – inhibitors of human DNA polymerase eta; Q9Y253; recombinant Pol eta, fluorescent DNA replication assay; Potency, µM (titrated, usually from 114 µM), inactives show at the top dose activity change, negative = inhibition, most hits filed as inhibitors; hit rate 1.2% among 390,000; AID 588591; note: % is set by controls: 0 for no effect and ±100 for the full control effect
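Pol eta (10 nM) was preincubated with compounds for 15 min at room temperature, after which fluorescent replication substrate (50 nM final) was added to start the reaction. Fluorescence was read kinetically at 0 and 10 min.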
* = called active by the depositor; [ ] = dose if it differs, or a comment. The list is not random: actives were taken first. Their share in the collection is about 2.3%. Calls come from the whole dose curve; as a rule, active = well fitted curve in the direction sought with a large enough effect; inconclusive = small, poorly fitted or top-dose-only effect, or another doubt; inactive = no such curve, though single readings can be large; an effect the other way counts as inactive or inconclusive. Potency is the fitted concentration of half-maximal effect.

Screening CCCCN1/C(=C/c2ccc3ccccc3[n+]2CC)Sc2ccccc21 returned Pol kappa inh -40.4%, WRN inhibitor -2.4%, Pol iota inh 5.2%, Pol beta inh 50.1µM* and Pol eta inh -23.3%.
CCc1nnc(N/N=C/c2ccc(O)c(OC)c2)n1N was read as Pol kappa inh -6.5%, WRN inhibitor 0.7%[11.6 µM], Pol iota inh 8.91µM*, Pol beta inh 17.6% and Pol eta inh 2.7%.
`COc1ccc2c(CC(=O)N3CCN(S(=O)(=O)c4cccs4)CC3)coc2c1` gave Pol kappa inh -11.3%, WRN inhibitor 2.0%, Pol iota inh 19.3%, Pol beta inh 5.1% and Pol eta inh 2.9%.
Screening O=C(O)c1ccc2[nH]c3c(c2c1)CSCC3 returned Pol kappa inh inconclusive, WRN inhibitor -25.2%, Pol iota inh -18.0%, Pol beta inh inconclusive and Pol eta inh 8.91µM*.
COc1ccc(C2C3C=CCC(C)C3C(=O)N2Cc2ccccc2)cc1Cl (centres undefined) was read as Pol kappa inh -6.7% and Pol iota inh -13.0%.
For O=c1c(CCc2ccccc2)nc2cnc(N3CCNCC3)nc2n1CCc1ccccc1 the results were Pol kappa inh -13.9%[60.1 µM].
Screening COC1=C(Nc2ccc(OC)cc2)C(=O)c2ccccc2C1=O returned Pol kappa inh -4.9%, WRN inhibitor -9.5%[57.1 µM], Pol iota inh inconclusive, Pol beta inh inconclusive and Pol eta inh -8.2%.
COc1ccc2oc(C(=O)OCC(=O)NCc3ccco3)c(C)c2c1 was read as Pol kappa inh -25.6%, WRN inhibitor -13.3%, Pol iota inh inconclusive and Pol eta inh 50.1µM*.
Screening Cc1ccc(NC(=O)CSC(N)=O)cc1Cl returned Pol kappa inh -3.4%, WRN inhibitor -5.5%, Pol iota inh 12.6µM*, Pol beta inh 22.2% and Pol eta inh 8.2%.
Screening CCN1CC2([N+](=O)[O-])C=CC(=O)C([N+](=O)[O-])(C1)C2CC(=O)c1ccccc1 (centres undefined) returned Pol kappa inh -13.9%, WRN inhibitor -35.6%[57.1 µM], Pol iota inh inconclusive, Pol beta inh 0.0% and Pol eta inh 25.1µM*.
CCOC(=O)C1CCN(C(=O)C2CCN(S(=O)(=O)c3c(C)noc3/C=C/c3ccc(C)cc3)CC2)CC1 was read as Pol kappa inh -9.3%[60.1 µM], Pol iota inh 18.3%, Pol beta inh -0.2% and Pol eta inh -8.5%.
Screening CN(C)c1ccc(C=O)c(O)c1 returned Pol kappa inh inconclusive and Pol iota inh 50.1µM*.
COc1ccc(OCC(=O)Nc2ccc3c(c2)CCC3)cc1 was read as Pol kappa inh 7.1%, WRN inhibitor 0.5%, Pol iota inh 34.3% and Pol eta inh -12.7%.
O=C(Nc1ccc2nccnc2c1)N1CCCCCC1 was read as Pol kappa inh 5.0% and Pol iota inh inconclusive.
COc1ccccc1CNC(=O)C(=O)NCCC1CCCCN1S(=O)(=O)c1cccs1 (centres undefined) was read as Pol kappa inh 89.1µM*, WRN inhibitor 0.2%[11.6 µM], Pol iota inh 40.4% and Pol eta inh 0.4%.
For CCCN1CCC(=O)N(C(CSc2ccc(Br)cc2)CC(C)C)CC1 (centres undefined) the results were Pol kappa inh 0.0% and Pol iota inh 13.7%.
Screening Cc1nnc2ccc(-c3ccc(NS(=O)(=O)c4ccccc4[N+](=O)[O-])cc3)nn12 returned Pol kappa inh inconclusive, WRN inhibitor -14.5%[11.6 µM], Pol iota inh inconclusive and Pol eta inh 39.8µM*.
Cc1ccc2nc(Nc3ccc(F)cc3)c3nncn3c2c1 was read as Pol kappa inh 3.4%, WRN inhibitor -3.4%[57.1 µM], Pol iota inh 5.8%, Pol beta inh 31.6µM* and Pol eta inh -17.2%.
`COc1ccc(OCC(=O)N/N=C\c2ccco2)cc1` gave Pol kappa inh 1.9%, WRN inhibitor 0.6%, Pol iota inh 11.4%, Pol beta inh 10.5% and Pol eta inh 0.3%.
Screening CN1C2C=C3C(C#N)=C(N)C(C#N)(C#N)[C@@H](c4cccc(F)c4)[C@@H]3C1CC2 (some centres undefined) returned Pol kappa inh -6.7%, WRN inhibitor -4.2%[57.1 µM], Pol iota inh 20µM*, Pol beta inh 43.7% and Pol eta inh -10.9%.
O=[N+]([O-])c1cc([N+](=O)[O-])c(Oc2cccc3c2CCCC3)cc1NN1CCCCC1 was read as Pol kappa inh -9.3%, WRN inhibitor -9.0%, Pol iota inh -18.2% and Pol eta inh -12.0%.
For Cc1ccc(Nc2ccc(N)cc2S(=O)(=O)O)cc1 the results were Pol kappa inh -1.4%, WRN inhibitor -30.0%, Pol iota inh inconclusive, Pol beta inh inconclusive and Pol eta inh 39.8µM*.
`COc1ccc2nc(NC(=O)c3nc(S(=O)(=O)Cc4ccc(C)cc4)ncc3Cl)sc2c1` gave Pol kappa inh inconclusive, Pol iota inh 89.1µM*, Pol beta inh inconclusive and Pol eta inh inconclusive.
`O=C(Nc1cccc(C(F)(F)F)c1)c1ccc2nc(-c3ccco3)c(-c3ccco3)nc2c1` gave Pol kappa inh 44.7µM*, WRN inhibitor 25.1µM*, Pol iota inh 15.8µM*, Pol beta inh 10µM* and Pol eta inh 8.91µM*.
Screening O=[N+]([O-])c1ccc(/C([O-])=C(/C(=S)NCc2ccco2)[n+]2ccccc2)cc1 returned Pol kappa inh -17.6%, WRN inhibitor 6.3%, Pol iota inh 39.2%, Pol beta inh 20µM* and Pol eta inh -15.1%.
`O=C(CCCn1c(=S)[nH]c2cc3c(cc2c1=O)OCO3)NCc1cccc(Cl)c1` gave Pol kappa inh inconclusive, WRN inhibitor -2.8%[11.6 µM], Pol iota inh 44.7µM*, Pol beta inh 1.3% and Pol eta inh -16.6%.
O=C(Cc1cnn(-c2ccccc2)c1)c1ccc(O)c(O)c1O was read as Pol kappa inh 2.51µM*, WRN inhibitor 10.6µM*, Pol iota inh inconclusive, Pol beta inh inconclusive and Pol eta inh inconclusive.
Screening Cc1cccn2c(=O)c3cc(C(=O)NC(C)(C)C)n(C)c3nc12 returned Pol kappa inh -2.0%, Pol iota inh 10.3%, Pol beta inh -13.4% and Pol eta inh -17.8%.
`CCCS(=O)(=O)c1ncc(Cl)c(C(=O)Nc2sc3c(c2C(=O)NCC)CCCC3)n1` gave Pol kappa inh 1.0% and Pol iota inh 9.6%.
`CCCN(CCC)Cc1c(C(=O)N/N=C/C(C)=C\c2ccco2)nnn1-c1nonc1N` gave Pol kappa inh -5.1%, WRN inhibitor 1.9%, Pol iota inh 28.0%, Pol beta inh -10.3% and Pol eta inh -16.2%.
O=C(N/N=C/C1=C(N2CCOCC2)C(=C\c2ccccc2)/CC1)Nc1ccccc1 was read as Pol kappa inh 1.1%, WRN inhibitor -13.4%, Pol iota inh -1.5%, Pol beta inh 9.3% and Pol eta inh -16.3%.
`COc1ccccc1CCNC(=O)Cn1ccc2cc(S(=O)(=O)N3CCCCC3)ccc21` gave Pol kappa inh inconclusive, Pol iota inh 89.1µM*, Pol beta inh 1.7% and Pol eta inh -5.9%.
`CCCCC1=CC2=C(c3ccco3)C(=O)C(C)(OC(=O)c3ccc(OC)cc3)C(=O)C2=CN1CCOC` (centres undefined) gave Pol kappa inh -16.4%, WRN inhibitor 5.4%, Pol iota inh 6.5%, Pol beta inh -27.2% and Pol eta inh -7.0%.
For CCOc1cc(Br)cc(C(c2c(C(=O)O)[nH]c3ccccc23)c2c(C(=O)O)[nH]c3ccccc23)c1O the results were Pol kappa inh inconclusive, WRN inhibitor 2.4%[11.6 µM], Pol iota inh -15.6%, Pol beta inh inconclusive and Pol eta inh 79.4µM*.
